Test results from PubChem BioAssay (Tox21).
Values without a mark were called inactive. Calls follow the shape of the full dose curve.

target: Muscarinic acetylcholine receptor M1 (Homo sapiens) (UniProt P11229); experiment: Cholinergic receptor muscarinic 1 (CHRM1) small molecule agonists, cell-based qHTS assay (AID 1963589); settings: CHRM1-CHO cells, agonist mode, calcium flux fluorescence; series mostly up to 76.8 µM; activation: at the top concentration; also: nearly all actives have a fitted effect of over 35% in size
Summary of the method: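 Cells were plated and incubated 18 h at 37 C/5% CO2, loaded with calcium dye for 1 h at 37 C, then treated with compounds in DMSO. Fluorescence was recorded kinetically at 1 sec intervals.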
% is scaled to controls: 0 for no effect and ±100 for the full control effect.

Muscarinic acetylcholine receptor M1 (Homo sapiens), sequence (P11229 whole entry, looked up): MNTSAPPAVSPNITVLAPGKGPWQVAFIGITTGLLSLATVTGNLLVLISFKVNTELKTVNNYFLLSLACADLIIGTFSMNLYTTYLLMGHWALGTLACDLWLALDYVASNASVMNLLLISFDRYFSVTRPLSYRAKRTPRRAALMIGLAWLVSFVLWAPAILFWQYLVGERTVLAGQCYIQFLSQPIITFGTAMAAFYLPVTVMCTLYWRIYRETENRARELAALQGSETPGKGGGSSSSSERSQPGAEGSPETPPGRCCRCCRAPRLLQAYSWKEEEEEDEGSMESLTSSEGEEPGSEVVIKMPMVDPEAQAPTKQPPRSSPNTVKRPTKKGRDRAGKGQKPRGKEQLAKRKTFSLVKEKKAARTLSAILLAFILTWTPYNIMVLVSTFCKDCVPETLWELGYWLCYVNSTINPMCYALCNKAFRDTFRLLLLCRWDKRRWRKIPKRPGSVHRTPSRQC

**Q.** For `c1cc2c3c(c1)ccc1cccc(c13)C2`, which “activation” value is on record?
**A.** The value was 0.0591%.

**Q.** How did the “activation” value turn out when `CCOC(=O)N1CCC(Nc2ccc(Cl)cc2N)CC1` was run?
**A.** Its value is 6.87% [at 35.3 µM].

**Q.** For `CCCCCCCCCCOCC(O)CN` (centres undefined), which “activation” value is on record?
**A.** Its value is 4.28% [at 35.3 µM].

**Q.** How did the “activation” value turn out when `CC(C)(Oc1ccc(Cl)cc1)C(=O)OCCCOC(=O)C(C)(C)Oc1ccc(Cl)cc1` was run?
**A.** The value was -0.667% [at 35.3 µM].

**Q.** `CCCCCCCC(=O)Oc1c(Br)cc(C#N)cc1Br` was tested. Which “activation” value did it give?
**A.** The value was 1.37%.

**Q.** How did the “activation” value turn out when `COc1ccc(-c2coc3cc(O)ccc3c2=O)cc1` was run?
**A.** Its value is 0.618%.

**Q.** Which “activation” value does the source give for `COc1ccc2nc(SCc3ncc(C)c(OC)c3C)[nH]c2c1` here?
**A.** The value was -0.723% [at 35.3 µM].

**Q.** For `CC(C)OC(=O)C(C)N(C(=O)c1ccccc1)c1ccc(F)c(Cl)c1` (centres undefined), which “activation” value is on record?
**A.** Its value is -0.145%.

**Q.** For `CCOC(=O)c1c(N)sc2c1CCN(Cc1ccccc1)C2`, which “activation” value is on record?
**A.** Its value is 0.0384% [at 35.3 µM].

**Q.** `CCCCNc1c(C(=O)OCC)c(C)nc2c1cnn2CC` was tested. Which “activation” value did it give?
**A.** Its value is 0.0026% [at 35.3 µM].

**Q.** For `O=C(NC1CCN(CCc2c[nH]c3ccccc23)CC1)c1ccccc1`, which “activation” value is on record?
**A.** The value was -0.626% [at 35.3 µM].

**Q.** With `O=C(O)CCCc1c[nH]c2ccccc12` as the molecule, how does the “activation” value read?
**A.** Its value is 0.652%.

**Q.** For `CCCC(C)c1ccccc1O` (centres undefined), which “activation” value is on record?
**A.** The value was 0.129%.

**Q.** With `CCO[Si](C)(CCCOCC1CO1)OCC` (centres undefined) as the molecule, how does the “activation” value read?
**A.** The value was -0.197%.

**Q.** Which “activation” value does the source give for `O=C(O)c1cn(C2CC2)c2cc(Cl)c(F)cc2c1=O` here?
**A.** The value was 0.008% [at 35.3 µM].

**Q.** How did the “activation” value turn out when `CCCC(=O)O[C@]1(C(=O)CC)CC[C@H]2[C@@H]3CCC4=CC(=O)CC[C@]4(C)[C@H]3[C@@H](O)C[C@@]21C` was run?
**A.** The value was -0.004% [at 35.3 µM].

**Q.** `CCC(=O)Oc1ccc2c(c1)CC[C@@H]1[C@@H]2CC[C@@]2(C)[C@H]1C[C@@H](OC(=O)CC)[C@@H]2OC(=O)CC` was tested. Which “activation” value did it give?
**A.** The value was -0.223% [at 35.3 µM].

**Q.** How did the “activation” value turn out when `CC1(C)CCC(C)(C)c2cc(NC(=O)c3ccc(C(=O)O)cc3)ccc21` was run?
**A.** Its value is 6.3% [at 35.3 µM].

**Q.** How did the “activation” value turn out when `CCCCC(=O)O[C@]1(C(=O)CO)CC[C@H]2[C@@H]3CCC4=CC(=O)CC[C@]4(C)[C@H]3[C@@H](O)C[C@@]21C` was run?
**A.** Its value is 2.03% [at 35.3 µM].
